The test system of the test is VDR:RXRa (NR concentration 270 nM, RXRa partner concentration 90 nM). The test can be described thus: PBM binding z-score (relative to random genomic background probes); higher = stronger binding; sequences stand for … in GC…GCGATTGACAGCGTAGAATGAAGG
As for the experimental part: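 Protein-binding microarray (Agilent 4x180K custom design, double-stranded 60-nt probes: 5' GC cap, 34-nt variable region, 24-nt constant primer region; full probe sequence given). Purified or IVT nuclear receptor:RXRα heterodimers (3:1 NR:RXRα, mostly 270:90 nM) or homodimers were incubated for 1 h in PBS with 2% milk and no ligand, then detected with Alexa488 antibodies. Fluorescence from o1-orientation probes (~5 replicates averaged) was converted to z-scores against 500 random hg19 background probes. Variable regions are seed direct-repeat (DR0–DR5) sites, all their single-nucleotide variants and half-site ablations.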
TAGCCTAGGTCATTGCGCCAGTATAGTACGCATC: the PBM binding z-score amounted to 2.33. ACTATTAGTTGACTTAGGGCAACCGTTACGACGC: the PBM binding z-score was found to be 0.577. In the case of CCTTACGGGTCGCTCCAGGTTATAGCATCGGAGT, the PBM binding z-score was found to be 1.1. In the case of GCTATTAGTGGAAAGGGCAACCGAATGATTCTCG it was 0.104. In turn, CCTCGGATGACAACAGGAGGTCAGAGCTGCCAGA showed a PBM binding z-score of 1.55. In the case of CGTCAAAATTCAACTAAGGTAACGTAAAGCACGC it was 0.298; in that of CCCACTGGGCCACGAAAGGTCATTGATTCAGTGA, 4.18; in that of CGTACTAGGTCAGAACAGGACAGTGAAGGATGAT, 0.861. In turn, CCTACTGGGCCAAAAAGCTCATTGATGCCGATAA had a PBM binding z-score of -0.648. AATACAGGGTCATCGTATGCCAGAGTACGCACAG had a PBM binding z-score of 5.08. In the case of TCTTGTAGATCAATAGAGGTTAAGAAGGTGCGCT it was 1.91. For the sequence GCGACTGGCGCAAAGCAGGTTACCATAAGGTTGG, the PBM binding z-score was -0.716.

TCCTGTAGATCAAAGGTTAAGAAAGCCGAAGCCT returned a PBM binding z-score of 1.44. CAAACTAGGTCAAAGGTCAAAGGCGAGCCAACCA gave a PBM binding z-score of 6.82. As for GCTATTAGTTGAAAGGGCAAGCGAATGATTCTCG, the figure is 0.461; as for CGAACTAGGTTAAGGACAGTGAATCTCCGCACGC, -0.159; as for TAGCCTTGGTCATGCGGGCCAGTATAGTGTCGGC, -0.724. In the case of CCGAGTAGGTTATGGGGCATTCGGGCAACGGTGA it was -0.16. On to AGAATGAGGTTATACGTATATCAGGGAAGAAAGT, for which the PBM binding z-score was found to be 1.69. In the case of ATATGTAGGTTACAACCGGGTCATTCAGGCTATG it was 4.56; in that of AGTCAAAGTTCACTAGTTAACGTAAGATTCAGCT, 3.88; in that of GGAACGAGGGCAAGTTGATCGCAGAGTTTGATGG, 0.673. GGAACGAGGGAATTCGAGTTGATAGCATGGCGAT registered a PBM binding z-score of -0.217. In the case of ATCGAAAGGTCGGAGGTGAGTATACCCACCCGAA it was 1.75; in that of TCTATTAGTTGATTAGGGCAAGCGAAACAGCGGA, 0.402. Sequence TCTTGTAGATCAAAGGGTAAGAAAGCCGAAGCCT had a PBM binding z-score of 0.126. With TCTAGTTGGTCGAAGGTCACACACTCGAAATGCG, the PBM binding z-score stood at 3.37. For GGAACGAGGGCAAAGTGGATAGCATCTGTCGACG, the PBM binding z-score is 1.08. As for AGAACGAGGGCACGCTGATTTGATAGCAGAGTAG, the figure is 0.858; as for ATCTCTAGGTAACCAAGTTCAGTAAATGCCGAAC, 4.07. For CATACAGGGTCAGCTAGGCCCGAGTAGGGACGGC, the PBM binding z-score was 2.63. GCTTGTAGATCCAGGTTAAGAAAGACTAAGCTAA came in with a PBM binding z-score of -0.307. In the case of AGAATGAGGTTACCAAAGATCAGGGCAACGCTTG it was 1.69; in that of CCTGGTAGGTCATGGTCAGCTAATCTACAGTATG, 1.89. In the case of GCCACTGGGGCAAAGCAGGTTACCATAAGGTTGG it was -0.0502.

Consider TCTTTTAGATCAAAGGTTAAGAAAGCCGAAGCCT, for which the PBM binding z-score was 1.51. In turn, CTACGAAGGTGAACAAGGTCGTTGATTACTATTC yielded a PBM binding z-score of 6.15. The sequence AGAACGAGGGCACGCTGAGTTGCTAGCAGAGTAG displayed a PBM binding z-score of 1.18.

Sequence CCTAGCAGGCCAGGGTCAGTCAAGCATTTCGCTT displayed a PBM binding z-score of 0.634. CCAGACAGGTGAATGGTAACTCAGTCTGGTACGC: the PBM binding z-score is -0.231.

The record behind these values is the supplement of paper PMC6555819.
